Results filed as inconclusive are left out. Entries that show only a call come without a potency. The source made the active and inactive calls. The call rests on the fitted dose curve; in most records, active means well fitted activation curve with a large enough effect; inconclusive means small, poorly fitted or top-dose-only effect; inactive means flat fitted curve, though single readings scatter.
Assay: qHTS for Inhibitors of Cell Surface uPA Generation: Confirmatory Assay for Cherry-picked Compounds
Procedure, shortened: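 RAW 264.7 cells at 4000/well, incubated overnight, then treated with compounds. After 24 h at 37 C, viability was read by ATPlite luminescence. An increase in signal indicates blocked uPA-dependent LF entry.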

| SMILES | Potency |
| --- | --- |
| CCc1ccc(NC(=O)Cn2cnc([N+](=O)[O-])c2)cc1 | inactive |
| O=[N+]([O-])c1ccc(C[n+]2cccc(O)c2)cc1 | inactive |
| COCCNS(=O)(=O)c1cc(OC)c(C)cc1C | inactive |
| CC(=O)Oc1ccccc1C(=O)Nc1ccccc1C(=O)N1CCCC1 | inactive |
| CCN1CCN(Cc2ccc(NC(=O)c3cc(NC(=O)c4cncc(-c5cccs5)c4)cc(OC)c3)cc2C(F)(F)F)CC1 | inactive |
| c1csc(CN2CCOCC2)c1 | inactive |
| CC(Sc1nnc2ccccn12)C(=O)NCc1ccc2c(c1)OCO2 (stereo not drawn) | inactive |
| COc1ccc2nc(C)cc(Nc3ccccc3O)c2c1 | inactive |
| CC(C)N1CCc2c(sc(NC(=O)Cc3ccccc3)c2C(N)=O)C1 | inactive |
| C[C@H]1CN([C@@H](C)CO)C(=O)c2cc(NS(=O)(=O)c3ccc(Cl)cc3)ccc2O[C@@H]1CN(C)CC1CCCCC1 | inactive |
| COC(=O)CCSCC(=O)N1N=C(c2ccc(OC)cc2)CC1c1cccc(OC)c1OC (stereo not drawn) | inactive |
| O=C(NCCCN1CCCC1=O)c1cccc(Oc2ccccc2)c1 | inactive |
| O=C(Nc1ccc2c(c1)CCC2)Nc1ccc2c(c1)OCO2 | inactive |
| CCCOc1ccc(S(=O)(=O)NNC(=O)c2cc3ccccc3o2)cc1 | inactive |
| CCC(=O)N(Cc1cc2ccc(C)cc2[nH]c1=O)c1ccccc1OC | inactive |
| COc1ccc(-n2nc(C(=O)Nc3cc(OC)c(OC)c(OC)c3)c3ccccc3c2=O)c(OC)c1 | inactive |
| CCCCN(CC(=O)Nc1cccc(S(=O)(=O)N2CCCC2)c1)Cc1nc2ccccc2c(=O)[nH]1 | inactive |
| COc1cc(N/C(N)=N/c2nc(C)cc(C)n2)cc(OC)c1 | inactive |
| CCOC(=O)CC(=O)CSc1nc2c(C)c(C)ccc2cc1C | inactive |
| Cc1cc(C)n2nc(CNS(=O)(=O)c3ccc(F)c(C)c3)nc2n1 | inactive |
| Cc1ccc(C(CC(=O)N2CCCC2)c2ccccc2)c(O)c1 (stereo not drawn) | inactive |
| CC1(C)C([N+](=O)[O-])C(c2ccc(F)cc2)NC(c2ccc(F)cc2)C1[N+](=O)[O-] (stereo not drawn) | inactive |
| COC(=O)[C@H](CC(C)C)N(Cc1ccccc1)S(=O)(=O)N(Cc1ccc(OC)cc1)[C@@H](CC(C)C)C(=O)OC | inactive |
| COc1ccccc1C(=O)Nc1cccc(C(=O)c2ccccc2)c1 | inactive |

| SMILES | Potency |
| --- | --- |
| Cc1ccc(NC(=S)N2CCN(Cc3ccc4c(c3)OCO4)CC2)c(C)c1 | inactive |
| COc1ccc(C(C)=O)cc1CSC(=N)N | inactive |
| CCOC(=O)Cn1c(=O)cc(C)c2cccc(C)c21 | inactive |
| Cc1ccc(C23CC4CC(CC(C(=O)NN)(C4)C2)C3)cc1 | inactive |
| Cc1cc2[nH]c(=O)c(=O)[nH]c2cc1S(=O)(=O)NC1CCC(C)CC1 (stereo not drawn) | inactive |
| CCCCNC(=O)c1cc2c(-c3ccc(Cl)cc3)nn(C)c2s1 | inactive |
| COc1ccc(CCNC(=O)COC(=O)CNS(=O)(=O)c2ccc(SC)c([N+](=O)[O-])c2)cc1 | inactive |
| Fc1ccc(CNc2ccccn2)cc1 | inactive |
| O=C(c1cc(COc2ccc(F)cc2Cl)on1)N1CCCCCC1 | inactive |
| Cc1oc2c(Cl)c(Cl)c(O)c(CN(C)C)c2c1C(=O)c1ccc(Cl)cc1 | inactive |
| Cc1cccc(N2C(=O)c3cccc(Oc4ccc(Cl)cc4)c3C2=O)c1 | inactive |
| C=CC1=C(C(=O)O)N2C(=O)[C@@H](NC(=O)/C(=N\O)c3csc(N)n3)[C@H]2SC1 (stereo in doubt) | inactive |
| O=[N+]([O-])c1cccc2c(N3CCOCC3)ccnc12 | inactive |
| CC(C)c1ccc(SCc2noc(C(=O)NCC3CCCO3)c2C(=O)O)cc1 (stereo not drawn) | inactive |
| COc1ccc(C(=O)NCC(=O)N/N=C/c2c(C)[nH]c3ccccc23)cc1 | inactive |
| Cc1nn2c(=O)cc(CSc3nc4ccccc4[nH]3)nc2s1 | inactive |
| CCOC(=O)C1(CCOc2ccccc2)CCN(Cc2ccc(O)c(OC)c2)CC1 | inactive |
| O=C(CCc1ccccc1)NNC(=O)c1cccc(F)c1 | inactive |
| CN(C)c1ccc(S(=O)(=O)N2CCC(Cc3ccccc3)CC2)cn1 | inactive |
| Cc1cccc(C)c1NC(=O)c1c(O)c2ccccc2[nH]c1=O | inactive |
| Nc1ccc(S(=O)(=O)c2ccccc2)nc1 | inactive |
| CS(=O)(=O)N1CCC(C(=O)Nc2ccccc2)CC1 | inactive |
| Cc1cc(-c2ccccc2)nc(N/N=C/c2ccc(N(C)C)cc2)n1 | inactive |
| CC1C2=C(CC(C)(C)CC2=O)NC2=C1C(=O)CC(C)(C)C2 | inactive |
